# PubChem BioAssay (EPA / NIEHS)
# Inconclusive results are not listed. The source made the active and inactive calls. Rule for the calls: active = hit-call score of the fitted dose curve at least 0.9, where 1 is the maximum; inconclusive = response in the unintended direction; inactive = score below 0.9.
# Read-out: xenobiotic metabolism (CYP1A1), CYP1A1 (gene 1543)
# Assay: CLD_CYP1A1_24hr: CellzDirect (CLD) Gene Expression Assay for xenobiotic metabolism (CYP1A1) at 24 hours (AID 2283673)
# Protocol: CLD_24hr is a cell-based, multiplexed-readout assay that uses hepatocyte, a human liver primary cell, with measurements taken at 24 hours after chemical dosing in a 96-well plate.CLD_CYP1A1_24hr is one of 16 assay component(s) measured or calculated from the CLD_24hr assay. It is designed to make measurements of mRNA induction, a form of inducible reporter, as detected with chemiluminescence signals by Quantitative Nuclease Protection Assay (qNPA) technology.Data from the assay component CLD_CYP1A1_24hr was analyzed at the endpoint, CLD_CYP1A1_24hr, in the positive analysis fitting direction relative to DMSO as the negative control and baseline of activity. Using a type of inducible reporter, gain-of-signal activity can be used to understand changes in the reporter gene as they relate to the gene CYP1A1. Furthermore, this assay endpoint can be referred to as a primary readout. To generalize the intended target to other relatable targets, this assay endpoint is annotated to the cyp intended target family, where subfamily is xenobiotic metabolism.
# Human hepatocyte cultures were treated daily for two consecutive days with fresh dosing solutions containing appropriate concentrations of the 320 ToxCast chemicals (chemical identities were blinded to CellzDirect and other ToxCast collaborators), vehicle control (0.2% DMSO), and positive control inducers as summarized in Table 1. Due to the large number of treatment groups and chemicals examined, the ToxCast chemicals were divided into two groups (spanning two independent cultures of hepatocytes from separate donor preparations (Hu778: ToxCast plates 1 and 2; Hu776: ToxCast plates 3 and 4). Each preparation of human hepatocyte cultures was treated with respective vehicle control, medium only control, set of six positive controls/reference chemicals for the five hepatic receptor pathways, and a subset of eight of the ToxCast chemicals (indoxacarb, pyrithiobac-sodium, norflurazon, cyhalofop-butyl, methomyl, thiram, acetochlor, and propiconazole). These replicate data, coupled with internal replicates designed within the blinded ToxCast chemical library, provided additional data to evaluate interindividual differences between hepatocyte preparations and their potential impact on chemical profiles.Cell morphology and integrity were evaluated using phase-contrast microscopy as an indicator of hepatocyte cell health (Tyson & Green, 1987). Cultures for each treatment group (i.e., media, vehicle [0.2% DMSO], positive control inducers [multiple concentrations], and the ToxCast chemicals [multiple concentrations]) were observed and cell morphology was assessed relative to vehicle control cultures at each harvest time point (0, 6, 24, or 48 h). […] Images were evaluated at the conclusion of the study to assess changes in cell integrity and account for the effects of chemical exposure on uncharacteristic changes in concentration-dependent gene expression profiles. The results from these determinations of apparent cytotoxicity were annotated (yes/no) alongside the corresponding qNPA data for reference.At the conclusion of each treatment period, hepatocyte cultures (96-well) were washed with 1 volume of HBSS, lysed by addition of 25 ul ArrayPlate lysis buffer (HTG, Tucson, AZ), and 70 ul/well of Denaturation Oil, denatured by incubation at 95C for 10 min, and frozen at approximately -70C until analysis by nuclease protection assay (qNPA) (Roberts et al., 2007). For qNPA analysis, cell lysates were thawed at 50C for approximately 30 min, qNPA probes were added, and samples were incubated at 95C for 10 min to begin the detection process by denaturing the target RNA, dissociating the duplexes and secondary structure hybridization. At the conclusion of the hybridization period, S1 nuclease reagent was added to each sample to digest all nonprotected nucleotides at 50C for 60-90 min. […]
Structure (SMILES),AC50,outcome
CSC(=O)c1c(C(F)F)nc(C(F)(F)F)c(C(=O)SC)c1CC(C)C,4.78 µM (active),–
COC(=O)NC(=S)Nc1ccccc1NC(=S)NC(=O)OC,15.1 µM (active),–
CCOc1cc(C(C)(C)C)ccc1C1COC(c2c(F)cccc2F)=N1 (stereo not given),20 µM (active),–
COCC(=O)N(c1c(C)cccc1C)C(C)C(=O)OC (stereo not given),–,inactive
CCC(C)n1c(=O)[nH]c(C)c(Br)c1=O (stereo not given),5.45 µM (active),–
COP(=S)(OC)Oc1ccc([N+](=O)[O-])c(C)c1,3.97 µM (active),–
CCN(CC)C(=O)C(C)Oc1cccc2ccccc12 (stereo not given),–,inactive
COC(=O)c1c(C(F)F)nc(C(F)(F)F)c(C2=NCCS2)c1CC(C)C,36.1 µM (active),–
CCCN(CC)CC1COC2(CCC(C(C)(C)C)CC2)O1 (stereo not given),0.376 µM (active),–
CCOP(=O)(OCC)Oc1nc(Cl)c(Cl)cc1Cl,–,inactive
Clc1cccc(C(Cl)(Cl)Cl)n1,3.97 µM (active),–
CS(=O)(=O)c1ccc(C(=O)C2C(=O)CCCC2=O)c([N+](=O)[O-])c1,–,inactive
CC1(C)CON(Cc2ccccc2Cl)C1=O,–,inactive
Nc1c(Cl)c(F)nc(OCC(=O)O)c1Cl,–,inactive
COc1ccc(-c2ccccc2)cc1NNC(=O)OC(C)C,14.1 µM (active),–
COC(=O)N(C(=O)N1CO[C@@]2(C(=O)OC)Cc3cc(Cl)ccc3C2=N1)c1ccc(OC(F)(F)F)cc1,1.86 µM (active),–
CCCCC(C#N)(Cn1cncn1)c1ccc(Cl)cc1 (stereo not given),35.3 µM (active),–
CCCC(=NOCC)C1=C(O)CC(CC(C)SCC)CC1=O (stereo not given),–,inactive
Cc1ccc(N=CN(C)C=Nc2ccc(C)cc2C)c(C)c1,1.9 µM (active),–
OC(c1ccc(Cl)cc1)(c1ccc(Cl)cc1)C(Cl)(Cl)Cl,20 µM (active),–

Structure (SMILES),AC50,outcome
CC(C)Oc1cccc(NC(=O)c2ccccc2C(F)(F)F)c1,20 µM (active),–
COP(=S)(OC)SCn1nnc2ccccc2c1=O,3.65 µM (active),–
Nc1c(Cl)c(Cl)nc(C(=O)O)c1Cl,–,inactive
O=C1C2CC=CCC2C(=O)N1SC(Cl)(Cl)Cl (stereo not given),–,inactive
N#Cc1c[nH]cc1-c1cccc2c1OC(F)(F)O2,3.64 µM (active),–
CCCCOCN(C(=O)CCl)c1c(CC)cccc1CC,6.4 µM (active),–
Cn1c(-c2ccccc2)cc(-c2ccccc2)[n+]1C,0.158 µM (active),–
CNC(=O)Oc1cccc2ccccc12,8.24 µM (active),–
COP(=O)(OC)O/C(C)=C/C(=O)N(C)C,–,inactive
CN=C=S,–,inactive
CC(C)(C)C(=O)C(Oc1ccc(Cl)cc1)n1cncn1 (stereo not given),9.03 µM (active),–
CC1(C)C(C=C(Cl)Cl)C1C(=O)OC(C#N)c1cccc(Oc2ccccc2)c1 (stereo not given),8.15 µM (active),–
CCOP(=S)(OCC)Oc1nc(Cl)n(C(C)C)n1,2.18 µM (active),–
N#CN=C1SCCN1Cc1ccc(Cl)nc1,–,inactive
CCCCC(O)(Cn1cncn1)c1ccc(Cl)cc1Cl (stereo not given),4.35 µM (active),–
CCSC(=O)N1CCCCCC1,–,inactive
Nc1cnn(-c2ccccc2)c(=O)c1Cl,–,inactive
COC(=O)NS(=O)(=O)c1ccc(N)cc1,0.00106 µM (active),–
COc1cc(OC)nc(NC(=O)NS(=O)(=O)c2ncccc2OCC(F)(F)F)n1,–,inactive
CCOc1nc(C(Cl)(Cl)Cl)ns1,–,inactive
